ADAM10 inh: inhibits human ADAM10. 370,000 tested, 0.62% active. inhibition, % at 7 µM. recombinant ADAM10, EDANS/DABCYL FRET peptide cleavage, 3 h. O14672;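 active = inhibition above a per-campaign cutoff equal to the mean of compounds falling between control-based bounds plus 3 SD, cut at about 20% in these data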;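 also: 0% = DMSO wells while the 100% control is not disclosed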
FAS-TE inh: blocks the thioesterase domain of human fatty acid synthase | P49327 | recombinant FAS-TE, OMFH fluorogenic substrate, fluorescence endpoint | inhibition, % at 15 µM | 360,000 tested, 0.67% active;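 active = compounds whose normalised, plate-corrected inhibition of enzyme fluorescence in the single-dose primary screen is 50% or more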;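 also: 0% = DMSO with enzyme and 100% = substrate without enzyme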
Target sequence (P49327 whole entry, looked up, the tested form may be a part): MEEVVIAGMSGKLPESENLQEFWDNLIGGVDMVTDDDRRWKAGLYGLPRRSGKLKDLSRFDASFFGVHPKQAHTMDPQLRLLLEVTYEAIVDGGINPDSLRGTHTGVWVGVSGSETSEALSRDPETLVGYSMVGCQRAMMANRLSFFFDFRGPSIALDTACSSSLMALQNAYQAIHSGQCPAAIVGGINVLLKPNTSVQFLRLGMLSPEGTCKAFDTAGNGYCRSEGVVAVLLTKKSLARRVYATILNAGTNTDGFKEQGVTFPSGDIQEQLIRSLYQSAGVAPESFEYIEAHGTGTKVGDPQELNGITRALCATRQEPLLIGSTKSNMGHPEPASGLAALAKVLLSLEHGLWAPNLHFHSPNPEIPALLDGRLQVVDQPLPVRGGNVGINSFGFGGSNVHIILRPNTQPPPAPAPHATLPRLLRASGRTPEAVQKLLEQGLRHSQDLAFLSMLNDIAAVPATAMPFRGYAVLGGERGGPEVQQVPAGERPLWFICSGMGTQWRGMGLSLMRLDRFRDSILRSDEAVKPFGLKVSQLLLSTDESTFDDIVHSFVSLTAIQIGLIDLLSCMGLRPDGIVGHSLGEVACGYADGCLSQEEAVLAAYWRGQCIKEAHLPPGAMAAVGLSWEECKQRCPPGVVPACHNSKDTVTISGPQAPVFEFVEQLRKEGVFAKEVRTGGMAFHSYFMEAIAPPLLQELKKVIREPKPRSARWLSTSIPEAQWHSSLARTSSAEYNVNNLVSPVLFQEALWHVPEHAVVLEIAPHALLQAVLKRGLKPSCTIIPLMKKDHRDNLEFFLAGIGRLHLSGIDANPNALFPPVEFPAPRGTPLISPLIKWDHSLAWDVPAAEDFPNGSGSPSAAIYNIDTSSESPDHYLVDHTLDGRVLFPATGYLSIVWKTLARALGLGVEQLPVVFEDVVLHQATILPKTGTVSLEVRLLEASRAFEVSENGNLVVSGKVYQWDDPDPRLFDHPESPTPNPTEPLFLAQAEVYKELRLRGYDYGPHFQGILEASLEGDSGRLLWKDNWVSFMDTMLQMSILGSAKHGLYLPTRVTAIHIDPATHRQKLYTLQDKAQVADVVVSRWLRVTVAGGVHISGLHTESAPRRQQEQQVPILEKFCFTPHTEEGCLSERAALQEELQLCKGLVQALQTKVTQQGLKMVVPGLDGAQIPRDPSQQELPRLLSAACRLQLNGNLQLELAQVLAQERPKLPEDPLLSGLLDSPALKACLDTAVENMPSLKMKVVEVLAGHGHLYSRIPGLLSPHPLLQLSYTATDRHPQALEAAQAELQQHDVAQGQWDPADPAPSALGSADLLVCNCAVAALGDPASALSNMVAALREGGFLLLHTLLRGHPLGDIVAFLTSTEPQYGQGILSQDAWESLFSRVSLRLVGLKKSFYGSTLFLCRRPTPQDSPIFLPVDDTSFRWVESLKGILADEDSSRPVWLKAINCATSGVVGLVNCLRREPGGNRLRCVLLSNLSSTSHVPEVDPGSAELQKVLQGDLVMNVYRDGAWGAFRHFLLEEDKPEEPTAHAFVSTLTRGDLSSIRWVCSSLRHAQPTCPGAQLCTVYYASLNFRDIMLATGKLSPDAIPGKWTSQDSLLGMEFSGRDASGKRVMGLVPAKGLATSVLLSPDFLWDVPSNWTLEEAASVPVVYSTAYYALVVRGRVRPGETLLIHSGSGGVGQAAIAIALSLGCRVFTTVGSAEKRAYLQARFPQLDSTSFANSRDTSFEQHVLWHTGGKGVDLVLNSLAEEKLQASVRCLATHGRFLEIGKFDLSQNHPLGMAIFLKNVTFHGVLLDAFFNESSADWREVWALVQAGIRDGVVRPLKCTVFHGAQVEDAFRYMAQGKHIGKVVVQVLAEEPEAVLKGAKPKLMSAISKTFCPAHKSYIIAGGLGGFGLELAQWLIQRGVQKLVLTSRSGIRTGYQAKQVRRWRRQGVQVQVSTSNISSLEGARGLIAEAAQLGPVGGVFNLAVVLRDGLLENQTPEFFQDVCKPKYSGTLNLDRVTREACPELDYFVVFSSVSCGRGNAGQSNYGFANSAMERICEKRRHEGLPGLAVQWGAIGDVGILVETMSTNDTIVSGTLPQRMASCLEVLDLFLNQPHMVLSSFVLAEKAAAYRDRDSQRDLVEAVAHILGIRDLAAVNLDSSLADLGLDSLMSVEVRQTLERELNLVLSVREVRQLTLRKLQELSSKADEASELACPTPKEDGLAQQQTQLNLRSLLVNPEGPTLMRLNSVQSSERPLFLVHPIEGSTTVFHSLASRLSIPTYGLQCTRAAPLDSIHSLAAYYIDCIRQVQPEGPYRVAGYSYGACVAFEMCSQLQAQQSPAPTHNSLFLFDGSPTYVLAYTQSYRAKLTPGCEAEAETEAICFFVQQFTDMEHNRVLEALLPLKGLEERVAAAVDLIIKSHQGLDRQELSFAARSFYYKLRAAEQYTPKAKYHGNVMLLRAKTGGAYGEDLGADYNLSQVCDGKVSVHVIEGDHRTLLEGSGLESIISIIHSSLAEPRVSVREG
aDG glyco up: alpha-DG glycosylation activation | Pro5-aDG cells, alpha-DG glycosylation AlphaScreen (IIH6); 0% Pro5, 100% B10-LARGE cell signal | AID 624168 | 360,000 tested, 0.22% active | activation, % at 10 µM;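 active = activation of at least 8% versus controls, or a plate z-score of at least 8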;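 also: Pro5 are CHO cells carrying HIG-tagged alpha-DG that lacks glycosylation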
ADAM17 inh: inhibits human ADAM17 | P78536 | recombinant ADAM17, EDANS/DABCYL FRET peptide cleavage | inhibition, % at 6.95 µM | 370,000 tested, 0.83% active | AID 720648;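 active = inhibition above the mean of compounds lying between control limits plus 3 SD, set per campaign, cut at about 8.5% in these data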;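 also: 0% = DMSO-only wells as the low control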
GRIN3A LBD mod: modulators (binders) of human NR3A ligand-binding domain; NR3A LBD differential scanning fluorimetry, Tm shift; 0% = protein alone, 100% = glycine-bound protein; Tm shift relative to glycine control, % at 25 µM; 340,000 tested, 2.5% active;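 active = melting temperature shift of at least 10% of the positive control shift, at one fixed dose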
* marks the source's active call; other numbers are inactive results. Only some compounds are listed: those with a hit (about 4% of all), similar ones and a draw of the others.

Screening O=[N+]([O-])c1cc(/C=N\O)ccc1Oc1ccc(F)cc1 returned ADAM10 inh 2.1, FAS-TE inh 35.3, aDG glyco up 0.1, ADAM17 inh 5.0 and GRIN3A LBD mod 16.1*.
Screening COc1ccc(Nc2ccc(Cl)nn2)cc1 returned ADAM10 inh 4.9, FAS-TE inh -2.4, aDG glyco up 0.1, ADAM17 inh -2.9 and GRIN3A LBD mod -1.8.
Screening O=C(NCCc1c[nH]c2ccccc12)c1ccccc1 returned ADAM10 inh -8.0, FAS-TE inh -1.8, aDG glyco up -0.1, ADAM17 inh -0.9 and GRIN3A LBD mod 12.6*.
O=C(Nc1cccc(F)c1)Nc1cnccn1 was read as ADAM10 inh -17.9, FAS-TE inh -4.6, aDG glyco up 0.1, ADAM17 inh -4.5 and GRIN3A LBD mod 21.1*.
`COc1ccc(/C=C/C(=O)c2oc3ccc(F)cc3c2C)cc1` gave FAS-TE inh 10.4, aDG glyco up 0.2 and GRIN3A LBD mod 13.0*.
C/C(=N\Nc1nc2ccccc2[nH]1)c1ccc(Cl)s1 was read as ADAM10 inh 7.6, FAS-TE inh -25.1, aDG glyco up 0.6, ADAM17 inh 6.8 and GRIN3A LBD mod 15.9*.
Cc1ccc(-c2nc(C)sc2CC(=O)OCC(=O)Nc2cccc([N+](=O)[O-])c2)cc1 was read as ADAM10 inh 8.7, FAS-TE inh 13.8, aDG glyco up 0.3, ADAM17 inh 3.3 and GRIN3A LBD mod -3.1.
Screening O=C(NNC(=O)c1cc(S(=O)(=O)N2CCOCC2)c(Cl)cc1Cl)c1ccccc1F returned ADAM10 inh -21.0, FAS-TE inh -8.4, aDG glyco up 0.1, ADAM17 inh 1.1 and GRIN3A LBD mod 2.8.
Cc1noc(C)c1C(=O)Nc1nc(-c2ccccc2Cl)cs1 was read as ADAM10 inh -7.1, FAS-TE inh 4.7, aDG glyco up 0.1, ADAM17 inh -2.0 and GRIN3A LBD mod -6.4.
Screening CCN(C[C@H]1N[C@@](C)(C(=O)OC)[C@H]2C(=O)N(Cc3ccccc3)C(=O)[C@@H]12)C(=O)NC(C)C returned ADAM10 inh -10.6, FAS-TE inh -11.3, aDG glyco up 0.2, ADAM17 inh -0.8 and GRIN3A LBD mod 14.0*.
CCCOc1ccc(-c2c(C(=O)N/N=C/c3ccc(OC)cc3)nnn2-c2nonc2N)cc1 was read as ADAM10 inh 4.3, FAS-TE inh 16.5, aDG glyco up 0.2, ADAM17 inh 2.5 and GRIN3A LBD mod 10.4*.
`O=C(N/N=C\c1cc([N+](=O)[O-])ccc1N1CCOCC1)c1ccccn1` gave ADAM10 inh -2.5, FAS-TE inh 34.7, aDG glyco up -0.1, ADAM17 inh -1.8 and GRIN3A LBD mod -1.0.
Screening CCOc1ccccc1N1CCN(S(=O)(=O)c2cc(C)ccc2OC)CC1 returned ADAM10 inh 2.7, FAS-TE inh 13.7, aDG glyco up 0.2, ADAM17 inh 1.4 and GRIN3A LBD mod 37.2*.
For CCOc1ccccc1N1CCN(C(=O)CCNS(=O)(=O)c2ccccc2F)CC1 the results were ADAM10 inh -8.2, FAS-TE inh -1.8, aDG glyco up 0.1, ADAM17 inh -1.3 and GRIN3A LBD mod 40.7*.
`CN(CCc1ccccc1)C(=O)c1ccc(NC(=O)Cc2ccc(NC(=O)C3CCCN(C(=O)CCc4ccccc4)C3)cc2)cc1` (configuration not stated) gave ADAM10 inh 15.4, FAS-TE inh 5.4, aDG glyco up 0.7, ADAM17 inh 6.5 and GRIN3A LBD mod 11.4*.
`COc1ccccc1CNS(=O)(=O)c1ccc(-n2cnnn2)c(C)c1` gave ADAM10 inh -3.2, FAS-TE inh -3.0, aDG glyco up 0.2, ADAM17 inh -4.1 and GRIN3A LBD mod -0.5.
Screening Cc1ccc(NC2=C(Cl)C(=O)OC2OC(=O)c2ccccc2)c(C)c1 (configuration not stated) returned ADAM10 inh 12.6, FAS-TE inh 37.6, aDG glyco up 0.5, ADAM17 inh 4.1 and GRIN3A LBD mod -11.8.
Screening C[C@@H]1CN([C@@H](C)CO)S(=O)(=O)c2ccc(Br)cc2O[C@@H]1CN(C)Cc1ccc2c(c1)OCO2 returned ADAM10 inh 8.3 and ADAM17 inh 2.4.
Screening CN(Cc1ccc(F)cc1)C(=O)CNC(=O)c1ccc2c(c1)OCO2 returned ADAM10 inh 2.9, FAS-TE inh -5.4, aDG glyco up -0.2, ADAM17 inh 2.3 and GRIN3A LBD mod -0.6.
Screening O=C(Nc1cccc(Cl)c1)Nc1nc(-c2ccc(Cl)cc2)cs1 returned ADAM10 inh 9.7, FAS-TE inh 5.9, aDG glyco up 1.2, ADAM17 inh -1.7 and GRIN3A LBD mod 36.2*.
`CCCN(CC(=O)Nc1ccccc1Br)CC(=O)Nc1ccc(F)c(F)c1F` gave ADAM10 inh 3.3, FAS-TE inh 18.4, aDG glyco up 0.2, ADAM17 inh 0.2 and GRIN3A LBD mod -9.5.
`COc1ccc(-c2csc(C(O)(c3ccccc3)C(F)(F)F)n2)cc1` (configuration not stated) gave ADAM10 inh 18.6, FAS-TE inh 26.5, aDG glyco up -0.1 and ADAM17 inh 8.3.
`Cc1ccc(NC(=O)c2ccco2)c([N+](=O)[O-])c1` gave ADAM10 inh 7.3, FAS-TE inh -2.1, aDG glyco up -0.2, ADAM17 inh 0.8 and GRIN3A LBD mod -1.3.
`CC(C)C[C@@]12C(=O)N(c3cccc(Cl)c3)C(=O)N1[C@H](c1ccc(Br)cc1)[C@@H]1C(=O)N(C(C)(C)C)C(=O)[C@@H]12` gave ADAM10 inh 1.9, FAS-TE inh 49.8, aDG glyco up 0.6, ADAM17 inh 2.1 and GRIN3A LBD mod 1.9.
For CCOC(=O)c1c(C)n(C)c2ccc(O)c(CN3CCN(C)CC3)c12 the results were ADAM10 inh 6.6, FAS-TE inh -6.0, aDG glyco up 0.4, ADAM17 inh -5.7 and GRIN3A LBD mod -3.3.
Screening NC(=O)NN=C1CCN2CCCc3cccc1c32 returned ADAM10 inh -265.0, FAS-TE inh -6.9, aDG glyco up 0.1 and ADAM17 inh -68.4.
`O=C(NCCSCc1c(F)cccc1Cl)c1ccco1` gave ADAM10 inh -2.7, FAS-TE inh -2.7, aDG glyco up 0.5, ADAM17 inh -5.2 and GRIN3A LBD mod 0.4.
Cc1c(Cc2ccccc2)sc(/N=C/c2c(O)ccc3ccccc23)c1C(N)=O was read as FAS-TE inh -6.1, aDG glyco up 0.2 and GRIN3A LBD mod 11.5*.
For COc1ccc(C(=O)NNC(=O)Cc2coc3cc(OC)ccc23)cc1 the results were ADAM10 inh 4.1, FAS-TE inh 1.7, aDG glyco up 1.4, ADAM17 inh -6.0 and GRIN3A LBD mod -2.3.
`N#CCC(=N)N1CCN(c2cccc(Cl)c2)CC1` gave ADAM10 inh 3.3, FAS-TE inh -5.5, aDG glyco up 0.0, ADAM17 inh -0.9 and GRIN3A LBD mod 12.2*.

Screens deposited in PubChem by several laboratories.
